Source: PubChem (The Scripps Research Institute Molecular Screening Center)
TEAD-YAP inh: TEAD-YAP interaction inhibition, primary screen, TEAD-YAP interaction inhibitor project, luminescence, HEK-TIYL cells | TEAD-Gal4/YAP UAS-luciferase luminescence | actives 1.4% (n = 640,000) | inhibition, % at 9.12 µM; in the data active means inhibition above about 32%;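 further: 0% = median of test compound wells and 100% = reference inhibitor wells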
MITF inh: MITF inhibitors, primary screen, biochemical, AlphaScreen, human. Microphthalmia-associated transcription factor (Homo sapiens), O75030. AlphaScreen MITF homodimerization, bead proximity signal. inhibition, % at 2.6 µM. actives 0.91% (n = 650,000); in the data active means inhibition above about 50%;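 further: 0% = vehicle wells with protein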
Target sequence (O75030 whole entry, looked up): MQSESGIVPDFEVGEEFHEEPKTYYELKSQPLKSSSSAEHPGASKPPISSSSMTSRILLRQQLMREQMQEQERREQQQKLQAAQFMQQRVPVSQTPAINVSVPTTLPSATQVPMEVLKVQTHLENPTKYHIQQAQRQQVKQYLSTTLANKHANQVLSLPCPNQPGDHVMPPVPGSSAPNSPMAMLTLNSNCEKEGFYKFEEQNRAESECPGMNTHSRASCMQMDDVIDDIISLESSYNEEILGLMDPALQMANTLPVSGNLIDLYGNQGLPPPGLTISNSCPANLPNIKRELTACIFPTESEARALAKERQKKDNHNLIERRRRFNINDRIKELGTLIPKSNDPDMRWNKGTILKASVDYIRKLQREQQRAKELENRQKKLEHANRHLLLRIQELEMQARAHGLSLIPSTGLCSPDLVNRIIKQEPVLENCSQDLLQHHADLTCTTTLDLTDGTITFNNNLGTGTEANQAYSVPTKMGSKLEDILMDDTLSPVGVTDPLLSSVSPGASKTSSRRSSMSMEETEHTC
GPR151 ag: activators of human GPR151, primary screen, cell-based, PathHunter beta-arrestin, luminescence; activation, % at 11.2 µM; PathHunter beta-arrestin GPR151 cells; G-protein coupled receptor 151 (Homo sapiens), Q8TDV0; actives 1% (n = 650,000); in the data active means activation above about 4.9%;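 further: 0% = median of compound wells and 100% = cells with positive control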
FBW7 activator: FBW7 E3 ligase activators, primary screen, biochemical, AlphaScreen, human; F-box/WD repeat-containing protein 7 (Homo sapiens), Q969H0; AID 1259310, 2017; actives 0.13% (n = 650,000); AlphaScreen FBW7–phospho-cyclin E peptide binding, activator screen; normalized activity (activation), % at 26.1 µM; in the data active means normalized activity above about 1.9%;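 further: purified mutant Fbw7 with reduced substrate affinity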
The depositor's hits bear a star; / = not tested or not shown. Hits are enriched below; roughly 3.5% of the tested compounds scored in any of these assays.

SMILES | TEAD-YAP inh | MITF inh | GPR151 ag | FBW7 activator
O=C(NCCN1CCOCC1)c1cnc(NCc2ccc3c(c2)OCO3)s1 | 3 | 12 | 0 | 0
CC1(C)CC(=O)C2=C(C1)N(c1ccc(Cl)c(Cl)c1)C1=C(C(=O)CC(C)(C)C1)C2c1cccc(F)c1 | 6 | 21 | -1 | 0
O=C(NCCN1CCCCC1)/C(=C/c1ccco1)NC(=O)c1ccccc1 | 8 | 11 | -1 | 0
COc1cc(/C=C/C(=O)Nc2ccc3nc(N4CCN(c5ncccn5)CC4)cc(C)c3c2)cc(OC)c1OC | 42* | 1 | 2 | 0
COc1ccccc1NC(=O)N1CCC2(CC1)OCCc1c2[nH]c2ccccc12 | -4 | 6 | 0 | 0
CCOc1cc(C(=O)N2N=C(C)CC2(O)C(F)(F)F)cc(OCC)c1OCC (stereo not given) | 61* | -2 | 1 | 0
Cn1c(=O)[nH]c(=O)c2[nH]c(N(CCO)CCO)nc21 | 0 | -1 | 0 | -2
O=C1NC(=O)N(Cc2ccco2)C(=O)/C1=C/c1ccc(N2CCOCC2)cc1 | 8 | 73* | -1 | 0
COc1ccc(C(=O)Nc2ccc3c(c2)OCCO3)cc1 | 66* | 1 | -7 | 0
N#CCn1cc(/C=C2\C(=O)NC(=O)N(c3ccc(Cl)cc3)C2=O)c2ccccc21 | 0 | -5 | -1 | 0
Cc1ccc(NC(=O)C(=O)NCC2CCCN2S(=O)(=O)c2cccs2)cc1C (stereo not given) | -5 | -9 | 1 | 0
CCOC(=O)c1sc(N)c(C#N)c1CSc1nnc(-c2ccc(OC)c(OC)c2)o1 | 44* | -2 | -1 | 0
COc1ccc(S(=O)(=O)N2CCCc3ccccc32)cc1C | 37* | -24 | 1 | 0
O=C(NC(=S)Nc1cc(-c2nc3ncccc3o2)ccc1Cl)c1ccc(Cl)cc1 | -7 | 5 | -1 | 0
COc1ccccc1OC1CCN(C(=O)CCC2(Cc3cccs3)CCC(=O)N2)CC1 (stereo not given) | 11 | 15 | -1 | 0
Cc1nc2sccn2c1-c1csc(Nc2ccc(Cl)cc2)n1 | 50* | 14 | 0 | 0
Cc1ccc(OCCSc2n[nH]c(N)n2)cc1 | -1 | -5 | 2 | 0
O=C(Nc1ccccc1)c1cc(-c2cccc(Br)c2)nc2ccccc12 | 8 | 10 | 0 | 0
CCOC(=O)c1[nH]c(C)c(C(=O)Nc2ccc(Br)cc2F)c1C | -6 | -1 | -1 | 0
O=C1CC(=O)N(Cc2ccco2)C(=O)N1 | 5 | 33 | 1 | 0
CCN(CC)C(=O)C1CCCN(c2nc(NCCc3ccc(OC)cc3)c3ncn(-c4ccsc4)c3n2)C1 (stereo not given) | 33* | -4 | -1 | 0
CS(=O)(=O)c1ccc(C(=O)OCc2cccc(C(F)(F)F)c2)cc1[N+](=O)[O-] | 52* | 10 | 3 | 0
COc1cc(/C=C(\C#N)C(=O)Nc2ccc(F)cc2)cc([N+](=O)[O-])c1O | 37* | -5 | -1 | 0
COc1ccc(-c2nsc3c(N4CCCC(C)C4)ncnc23)cc1 (stereo not given) | 86* | -5 | 1 | 0
CC(C)(C)c1ccc(Oc2c(C(F)(F)F)oc3cc(O)ccc3c2=O)cc1 | 88* | -1 | 1 | 0
SMILES | TEAD-YAP inh | MITF inh | GPR151 ag | FBW7 activator
Cc1nc2sc(C(c3ccccc3Cl)N3CCCC3)c(O)n2n1 (stereo not given) | -3 | -8 | 1 | 0
CC(=O)Nc1cccc(-c2cnc(NCCCc3ccccc3)c3nccn23)c1 | 93* | -2 | -1 | 0
COc1cc(/C=N/O)cc(Cl)c1OC | -9 | -2 | 1 | 0
CC(C)(C)C(=O)COC(=O)c1ccc(S(C)(=O)=O)c([N+](=O)[O-])c1 | 2 | 4 | 1 | 0
Cc1nc2ccc(C(=O)N3c4ccccc4CC3C)cc2s1 (stereo not given) | 42* | 17 | -1 | 0
CCn1c2ccccc2c2cc(CN3CCN(C(=O)c4ccc(OC)cc4)CC3)ccc21 | 7 | 48 | 1 | 0
Cc1sc(NC(=O)CCCC(=O)O)c(C(N)=O)c1-c1ccccc1 | 45* | 1 | 0 | 0
CCn1c(C)[n+](CC(O)COc2ccccc2OC)c2ccccc21 (stereo not given) | 4 | 3 | 2 | 0
O=C(N=C1N=C2C=CC(Cl)=CN2Cc2ccccc21)c1ccco1 | -43 | 6 | -7 | 0
Cc1onc(-c2ccccc2)c1C(=O)Nc1sc2c(c1C#N)CCC(C)C2 (stereo not given) | 10 | 11 | 0 | 0
O=C(Nc1ccccc1Cl)c1cc([N+](=O)[O-])ccc1Cl | 36* | 4 | 2 | 0
